hgDAF12 agonist – H. glycines DAF-12 receptor agonists, primary screen, cell-based, luminescence, HEK293, GAL4 fusion, UAS-luciferase; activation, % at 6.8 µM; AID 687014, 2013; Nuclear hormone receptor DAF-12 (Heterodera glycines), GAL4 fusion; actives 1.8% (n = 370,000); HEK293 GAL4-hgDAF12 UAS-luciferase reporter, agonist luminescence; normalized to butyrate control;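 active = activation above a cutoff set at the mean of all screened compounds plus 3 SD, cut at about 10% in these data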
SMARCA2 activ – SMARCA2 (BRM) function activators, primary screen, cell-based, luminescence, high throughput; activation, % at 9.1 µM; MG213 cells, MMTV-luciferase reporter, dexamethasone, overnight; actives 1% (n = 370,000); AID 652017, 2013; in the data active = activation above about 7.8%
hcDAF12 agonist – H. contortus DAF-12 nuclear receptor activators, primary screen, cell-based, luminescence, HEK293, lit1-tk-luc reporter; actives 1.4% (n = 370,000); activation, % at 6.8 µM; HEK293 hcDAF-12 lit1-tk-luc reporter; 0% DMSO, 100% Δ7-dafachronic acid;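 active = activation above the mean of all tested compounds plus 3 SD, cut at about 5.5% in these data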
DAX1 inh-1 – DAX1 (NR0B1) inhibitors on StAR promoter, primary screen, cell-based, luminescence, SF-1 (NR5A1), full-length DAX-1 | inhibition, % at 6.8 µM | HEK293T StAR-luciferase reporter, SF-1/DAX-1 repression relief | actives 1.1% (n = 370,000) | AID 652010, 2013;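 active = inhibition above the mean over all tested compounds plus 3 SD, cut at about 3.6% in these data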;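 also: higher inhibition means more luminescence from relief of DAX-1 repression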
ssDAF12 agonist – S. stercoralis DAF-12 nuclear receptor activators, primary screen, cell-based, luminescence, HEK293, GRIP1 co-expression, lit1-tk-luc | actives 1% (n = 370,000) | AID 652126, 2013 | HEK293 ssDAF-12/GRIP1 lit1-tk-luc reporter; % of 3 µM dafachronic acid response | activation, % at 6.8 µM;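 active = activation above the mean over all tested compounds plus 3 SD, cut at about 0.9% in these data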
DAX1 inh-2 – DAX1 (NR0B1) inhibitors, primary screen, cell-based, HEK293, Gal4-DAX1, luciferase luminescence | inhibition, % at 6.75 µM | HEK293 Gal4-DAX1 luciferase reporter | AID 504766, 2011 | Nuclear receptor subfamily 0 group B member 1 (Homo sapiens), P51843 | actives 0.99% (n = 340,000);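 active = inhibition above the mean over all tested compounds plus 3 SD, cut at about 4.2% in these data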;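 also: inhibition shows as a rise in luminescence from relieved DAX1 repression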
Target sequence (P51843 207-470 limits assumed): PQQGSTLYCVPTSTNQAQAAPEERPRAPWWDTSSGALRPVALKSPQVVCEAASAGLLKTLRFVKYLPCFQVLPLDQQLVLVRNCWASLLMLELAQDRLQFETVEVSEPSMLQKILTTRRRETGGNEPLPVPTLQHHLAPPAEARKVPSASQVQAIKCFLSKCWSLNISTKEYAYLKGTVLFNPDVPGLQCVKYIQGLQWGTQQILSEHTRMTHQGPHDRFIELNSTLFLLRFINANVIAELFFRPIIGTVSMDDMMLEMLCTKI
LXRb hcDAF ctr – LXR agonists, Gal4 luciferase reporter, confirmation, counter-screen for hcDAF-12 agonist project, cell-based, luminescence, HEK293, H. contortus campaign | shares compounds with hcDAF12 agonist | HEK293 Gal4-LXR tk-luc reporter, 24 h; normalized: DMSO 0%, positive control 100% | activation, % at 6.8 µM | 3,400 tested, under 10 active | AID 743027, 2013;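 active = mean percent activation of the reporter above a cutoff set as the average over tested compounds plus their standard deviation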
hcDAF12 ag – H. contortus DAF-12 receptor agonists, confirmation, cell-based, luminescence, HEK293, lit1-tk-luc, triplicate; actives 61% (n = 3,400); shares compounds with hcDAF12 agonist; HEK293 hcDAF-12 lit1-tk-luc reporter; % of Δ7-dafachronic acid response; activation, % at 6.8 µM; AID 743032, 2013;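 active = mean activation across triplicate tests above the threshold derived from the earlier primary screen, cut at about 5.5% in these data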
Hits are given with their value; i = inactive; nt = no result shown. The list is not random: actives were taken first. Their share in the collection is about 4.8%.

SMILES | hgDAF12 agonist | SMARCA2 activ | hcDAF12 agonist | DAX1 inh-1 | ssDAF12 agonist | DAX1 inh-2 | LXRb hcDAF ctr | hcDAF12 ag
Cc1cc(C(=O)N/N=C/c2c[nH]c3ccccc23)cs1 | i | i | i | i | i | i | nt | nt
Clc1nnc(N/N=C/c2ccccc2)c2ccccc12 | i | i | 7.3 | i | 1.2 | i | i | 11
O=C(C(=O)N1CCN(S(=O)(=O)c2ccc(C(F)(F)F)cc2)CC1)c1cccc(C(F)(F)F)c1 | i | i | i | i | i | nt | nt | nt
COc1ccc(-c2cc(-c3ccccc3O)[nH]n2)cc1 | 22 | i | 20 | 3.7 | 4.4 | i | i | 23
COc1ccc2c(c1)CCCN2C(=O)C1CCCN(S(=O)(=O)c2ccc(Br)s2)C1 (stereo unspecified) | i | i | i | i | i | nt | nt | nt
CC(=O)NCc1ccc(S(=O)(=O)N/N=C/c2ccc(Br)cc2)cc1 | i | i | 9.0 | i | i | i | i | i
CCC(C#Cc1ccccc1)N(C)C(N)=NC(=O)/C=C/c1ccccc1 (stereo unspecified) | i | nt | i | nt | i | nt | nt | nt
O=C1c2ccccc2CCC12N=NCC2c1ccc(Cl)cc1 (stereo unspecified) | i | i | 7.4 | i | i | i | i | i
O=C(Nc1ccccc1SC(=O)c1ccccc1)c1ccccc1 | i | i | 7.8 | i | 1.8 | 4.4 | i | 9.9
Cc1sc2c(c1C)CN(CCN1CCOCC1)CN2C(=O)c1ccccc1 | i | i | 9.6 | i | i | i | i | 6.0
CCCC(C)NC(=O)Cc1ccccc1[N+](=O)[O-] (stereo unspecified) | i | i | 7.3 | i | 1.1 | i | i | 5.9
COCCN=C1Sc2ccccc2[C@@H]2C[C@H]3[C@H](CON3C)CN12 | i | i | i | i | i | nt | nt | nt
CC(=O)c1sc(N/N=C/c2cccc(O)c2)nc1C | 11.6 | i | 7.1 | i | i | i | i | i
O=[N+]([O-])c1cccc2ccc(/C=C/c3ccc(C(F)(F)F)cc3)nc12 | i | i | 7.6 | i | i | i | i | i
COc1ccccc1C(=O)N/N=C(\C)CC(=O)Nc1ccccc1NC(C)=O | i | i | i | i | i | i | nt | nt
C=CCN1C(=O)[C@@H](CC(=O)NCCCN2CCCC2=O)[C@]2(C(=O)OCC)CCCCC/C=C/12 | i | i | i | i | i | nt | nt | nt
Cc1ccc(C(=O)C[n+]2ccc3ccccc3c2)cc1 | i | i | 6.7 | i | 1.3 | i | i | i
COC(=O)C[C@H]1CC[C@H]2[C@H](COc3ccc(NC(=O)C4CCOCC4)cc3C(=O)N2C)O1 | i | i | i | i | i | nt | nt | nt
COc1ccc2c(c1)[C@@]1(OCCC=C[C@H]1C)C(=O)N2Cc1ccccc1C(F)(F)F | i | i | i | i | i | nt | nt | nt
COC(=O)Cn1c(=NC(=O)C2CC2)sc2c(C)cc(C)cc21 | i | i | i | i | i | i | nt | nt
O=C(Cc1ccc(Br)cc1)Nc1ccc(Cl)cc1 | i | i | i | i | i | i | nt | nt
Cc1ccc(C2NC(=O)c3c(sc(C)c3C)N2)c(O)c1 (stereo unspecified) | i | i | 9.0 | i | 1.0 | i | i | 8.4
Cc1nc(SCC(=O)N(C)c2ccccc2)[nH]c(=O)c1C | i | nt | i | nt | i | nt | nt | nt
